Sampled rows, rich in hits. Any-hit rate of the full collection: about 4.1%.
hgDAF12 agonist: H. glycines DAF-12 receptor agonists, primary screen, cell-based, luminescence, HEK293, GAL4 fusion, UAS-luciferase | 1.8% of 370,000 active | HEK293 GAL4-hgDAF12 UAS-luciferase reporter, agonist luminescence; normalized to butyrate control | Nuclear hormone receptor DAF-12 (Heterodera glycines), GAL4 fusion | activation, % at 6.8 µM;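 active means activation above a cutoff set at the mean of all screened compounds plus 3 SD, cut at about 10% in these data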
hcDAF12 agonist: H. contortus DAF-12 nuclear receptor activators, primary screen, cell-based, luminescence, HEK293, lit1-tk-luc reporter | HEK293 hcDAF-12 lit1-tk-luc reporter; 0% DMSO, 100% Δ7-dafachronic acid | activation, % at 6.8 µM | 1.4% of 370,000 active;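 active means activation above the mean of all tested compounds plus 3 SD, cut at about 5.5% in these data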
DAX1 inh-1: DAX1 (NR0B1) inhibitors on StAR promoter, primary screen, cell-based, luminescence, SF-1 (NR5A1), full-length DAX-1; AID 652010, 2013; 1.1% of 370,000 active; HEK293T StAR-luciferase reporter, SF-1/DAX-1 repression relief; inhibition, % at 6.8 µM;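 active means inhibition above the mean over all tested compounds plus 3 SD, cut at about 3.6% in these data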;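 further: higher inhibition means more luminescence from relief of DAX-1 repression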
ssDAF12 agonist: S. stercoralis DAF-12 nuclear receptor activators, primary screen, cell-based, luminescence, HEK293, GRIP1 co-expression, lit1-tk-luc; Nuclear hormone receptor DAF-12 (Strongyloides stercoralis); HEK293 ssDAF-12/GRIP1 lit1-tk-luc reporter; % of 3 µM dafachronic acid response; activation, % at 6.8 µM; 1% of 370,000 active; AID 652126, 2013;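 active means activation above the mean over all tested compounds plus 3 SD, cut at about 0.9% in these data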
DAX1 inh-2: DAX1 (NR0B1) inhibitors, primary screen, cell-based, HEK293, Gal4-DAX1, luciferase luminescence; HEK293 Gal4-DAX1 luciferase reporter; inhibition, % at 6.75 µM; 0.99% of 340,000 active; AID 504766, 2011; Nuclear receptor subfamily 0 group B member 1 (Homo sapiens), P51843;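 active means inhibition above the mean over all tested compounds plus 3 SD, cut at about 4.2% in these data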;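 further: inhibition shows as a rise in luminescence from relieved DAX1 repression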
Target sequence (P51843 207-470 limits assumed): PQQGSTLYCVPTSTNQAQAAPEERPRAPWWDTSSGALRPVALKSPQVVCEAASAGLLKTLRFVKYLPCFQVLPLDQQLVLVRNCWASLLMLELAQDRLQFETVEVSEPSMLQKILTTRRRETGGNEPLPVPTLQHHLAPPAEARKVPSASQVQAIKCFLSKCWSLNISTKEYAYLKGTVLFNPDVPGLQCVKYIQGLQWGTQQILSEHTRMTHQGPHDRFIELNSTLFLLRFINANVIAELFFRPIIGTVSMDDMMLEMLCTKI
DAX1 conf: DAX1 (NR0B1) inhibitors relieving SF-1 repression, confirmation, cell-based, luminescence, HEK293T, full-length DAX-1, SF-1 activated StAR promoter | shares compounds with DAX1 inh-1 | HEK293T StAR-promoter luciferase reporter, SF-1/DAX-1 repression | inhibition, % at 6.8 µM | 87% of 2,400 active | AID 652134, 2013;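 active means inhibition above the average of every tested compound plus 3 SD, cut at about 3.8% in these data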
SF1 AF2mut Luc: StAR reporter signal changes without DAX1, counter-screen for DAX1 inhibitor project, cell-based, luminescence, AF-2 mutant SF-1, transactivation; 78% of 2,400 active; inhibition, % at 6.8 µM; shares compounds with DAX1 inh-1; AID 652136, 2013; HEK293 StAR-luciferase, SF-1 AF2 mutant;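 active means inhibition above the mean of all tested compounds plus 3 SD, cut at about 3% in these data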
LXRb hcDAF ctr: LXR agonists, Gal4 luciferase reporter, confirmation, counter-screen for hcDAF-12 agonist project, cell-based, luminescence, HEK293, H. contortus campaign; HEK293 Gal4-LXR tk-luc reporter, 24 h; normalized: DMSO 0%, positive control 100%; activation, % at 6.8 µM; 3,400 tested, under 10 active; shares compounds with hcDAF12 agonist;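 active means mean percent activation of the reporter above a cutoff set as the average over tested compounds plus their standard deviation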
hcDAF12 ag: H. contortus DAF-12 receptor agonists, confirmation, cell-based, luminescence, HEK293, lit1-tk-luc, triplicate. shares compounds with hcDAF12 agonist. HEK293 hcDAF-12 lit1-tk-luc reporter; % of Δ7-dafachronic acid response. activation, % at 6.8 µM. 61% of 3,400 active. AID 743032, 2013;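 active means mean activation across triplicate tests above the threshold derived from the earlier primary screen, cut at about 5.5% in these data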
hgDAF12 conf: H. glycines DAF-12 receptor agonists, confirmation, cell-based, luminescence, HEK293, GAL4-LBD fusion; AID 743050, 2013; HEK293 GAL4-hgDAF12 luciferase reporter, agonist mode; percent of butyrate response; 80% of 3,300 active; activation, % at 6.8 µM; shares compounds with hgDAF12 agonist;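 active means mean activation over triplicate wells above the hit cutoff derived from the earlier primary screen, cut at about 11% in these data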
LXRb DAF12 ctr: LXR agonists, Gal4 luciferase reporter, confirmation, counter-screen for hgDAF-12 agonist project, cell-based, luminescence, HEK293, H. glycines campaign | shares compounds with hgDAF12 agonist | 3,300 tested, under 10 active | 24 h | activation, % at 6.8 µM;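 active means mean activation of the triplicate above a set limit carried over from the primary screen, none filed active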
Each line names hits and unclear results; the compound was inactive in the other large screens (follow-up assays come after a bar, where shown).

O=C(NC1=NCCS1)c1csc2ccccc12	hgDAF12 agonist 17, hcDAF12 agonist 8.3, DAX1 inh-1 4.5, ssDAF12 agonist 1.1 | DAX1 conf 12 | SF1 AF2mut Luc 8.1 | LXRb hcDAF ctr inactive | hcDAF12 ag 10.0 | hgDAF12 conf 19 | LXRb DAF12 ctr inactive
Cc1ccc(NC(=O)c2ccc3[nH]c(=O)c(=O)[nH]c3c2)nc1	none
O=[N+]([O-])c1ccc(/C=C/c2ccc3cccc(O)c3n2)cc1	none
Cc1ccc2nc(-c3ccc(F)cc3)c(Cc3ccccn3)n2c1	hgDAF12 agonist 14, hcDAF12 agonist 8.6, DAX1 inh-1 9.3 (no result: DAX1 inh-2) | DAX1 conf 8.1 | SF1 AF2mut Luc 6.7 | LXRb hcDAF ctr inactive | hcDAF12 ag inactive | hgDAF12 conf 11 | LXRb DAF12 ctr inactive
Cc1ccc2c(c1)C(=O)CC(c1ccccc1)S2 (centres undefined)	hgDAF12 agonist 20, hcDAF12 agonist 7.7, DAX1 inh-1 19, ssDAF12 agonist 1.5 | DAX1 conf 13 | SF1 AF2mut Luc 7.4 | LXRb hcDAF ctr inactive | hcDAF12 ag 6.5 | hgDAF12 conf 19 | LXRb DAF12 ctr inactive
Cc1ccc2c(c1)C1CS(=O)(=O)N(CC(C)C)C(=O)N1C2 (centres undefined)	none (no result: DAX1 inh-2)
Cc1csc(SC(C)C(=O)Nc2ccc(S(=O)(=O)N3CCCC3)cc2)n1 (centres undefined)	none
Cc1cnc(NC(=O)c2ccc(OCC3CCCO3)cc2)s1 (centres undefined)	none
COc1ccc(NC(=O)CN(C)C(=O)CCCc2c[nH]c3ccccc23)cc1	none
Cc1c[nH]c2cccc(-c3ccccc3)c12	none (no result: DAX1 inh-2)
Cc1ccc(/C=N/Nc2ccc3ccccc3n2)o1	hgDAF12 agonist 22, hcDAF12 agonist 8.8, DAX1 inh-1 11, ssDAF12 agonist 1.1 | DAX1 conf 5.8 | SF1 AF2mut Luc inactive | LXRb hcDAF ctr inactive | hcDAF12 ag 10 | hgDAF12 conf 11 | LXRb DAF12 ctr inactive
